Consider 72 compounds from the supplement of paper PMC6135742.

Counter-ions that a name gives are not always drawn. ± gives the standard deviation of the averaged measurements. The full ranking holds about 2,600 compounds; the median of “MBP+ mature oligodendrocyte number relative to DMSO vehicle control” is about -0.34, and the highest 2% start at about 13. Many of the other results were omitted from the sample, so the highest values are more common in it than they were.
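Note: 10 µM single dose with 3-day oligodendrocyte differentiation.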

The test system of this experiment is jimpy (Plp1 jimpy) mouse iPSC-derived oligodendrocyte progenitor cells. Briefly: MBP+ mature oligodendrocyte number relative to DMSO vehicle control (SDs above negative control mean); higher = more surviving jimpy oligodendrocytes (rescue). To be noted: 10 µM; 3 days.
With `NC(N)=NC(N)=Nc1ccccc1` [1-Phenylbiguanide], the “MBP+ mature oligodendrocyte number” value came to 0.289.
The result for `CC[C@H](/C=C/[C@@H](C)[C@H]1CC[C@H]2[C@@H]3CC=C4C[C@@H](O)CC[C@]4(C)[C@H]3CC[C@]12C)C(C)C` [Stigmasterol] reads -1.84; that for `CC(=O)[C@H]1CC[C@H]2[C@@H]3CC=C4C[C@@H](O)CC[C@]4(C)[C@H]3CC[C@]12C` [Pregnenolone], -3.89.
The result for `C[C@]12CC[C@H](O)CC1=CC[C@@H]1[C@@H]2CC[C@]2(C)C(n3cnc4ccccc43)=CC[C@@H]12` [Galeterone] reads 16.8; that for `CC(C)C[C@H](NP(=O)(O)O[C@H]1O[C@H](C)[C@@H](O)[C@H](O)[C@@H]1O)C(=O)N[C@@H](Cc1c[nH]c2ccccc12)C(=O)O` [Phosphoramidon disodium], -0.211; that for `CN(N=O)C(=O)NC1C(O)OC(CO)C(O)C1O` (configuration not stated) [Streptozotocin (STZ)], 0.109.
Then `CN(C)C1CCN(C(=O)c2ccc(NC(=O)Nc3ccc(-c4nc(N5CCOCC5)nc(N5CCOCC5)n4)cc3)cc2)CC1`, with less than -6.01.
For the compound `CC(C)(N)c1ncc(-c2ccc(OC(F)(F)F)cc2)[nH]1`, the “MBP+ mature oligodendrocyte number” value was -1.43.
Take `O=C(NC(NC(=S)Nc1ccc(F)c([N+](=O)[O-])c1)C(Cl)(Cl)Cl)C(c1ccccc1)c1ccccc1` (configuration not stated): the “MBP+ mature oligodendrocyte number” value was -5.76.
Then `CCN(CC)Cc1ccc(C(=O)N(CCc2ccccc2OC)[C@@H]2CCNC2)cc1`, with -3.89; and `CCCC(CCC)C(=O)O` [Valproic acid sodium salt (Sodium valproate)], with 0.72.
As to `CC(C)[N+]1(C)[C@@H]2CC[C@H]1C[C@@H](OC(=O)C(CO)c1ccccc1)C2` (some centres not stated) [Ipratropium bromide], the “MBP+ mature oligodendrocyte number” value is -0.439.
Then `CC(C)[N+]1(C)[C@@H]2CC[C@H]1C[C@@H](OC(=O)C(CO)c1ccccc1)C2` (some centres not stated) [Ipratropium Bromide], with 0.883; and `CCCC(CCC)C(=O)O` [Valproic acid sodium], with 0.147; and `CCCC(CCC)C(=O)O` [Divalproex Sodium], with 2.05.
Then `CCCC(CCC)C(=O)O[C@H]1C[C@H]2CC[C@@H](C1)[N+]2(C)C` [Anisotropine methyl bromide], with 32.5; and `Nc1cc(C(F)(F)F)c(-c2cc(N3CCOCC3)nc(N3CCOCC3)n2)cn1` [BKM120 (NVP-BKM120, Buparlisib)], with -4.7; and `Clc1ccc(N2CCN(Cc3cc4ccccn4n3)CC2)cc1`, with 0.61.
Then `CCCCS(=N)(=O)CCC(N)C(=O)O` (racemic) [DL-Buthionine-[S,R]-sulfoximine], with -0.472; and `COc1ccc(CCN(C)CCCC(C#N)(c2ccc(OC)c(OC)c2)C(C)C)cc1OC` (racemic) [(±)-Verapamil hydrochloride], with -2.6; and `CC(C(=O)O)c1ccc(-c2ccccc2)c(F)c1` (configuration not stated) [Flurbiprofen], with -0.0169.
Turning to `C/C(O)=C(\C#N)C(=O)Nc1ccc(C(F)(F)F)cc1` [Teriflunomide], the “MBP+ mature oligodendrocyte number” value worked out at 0.913.
For `CC(C)C[C@H](C(=O)O)c1cc(-c2ccc(C(F)(F)F)cc2)cc(-c2ccc(C(F)(F)F)cc2)c1`, the “MBP+ mature oligodendrocyte number” value came out at 25.5.
Then `C=CC(=O)N1CCC[C@@H](n2nc(-c3ccc(Oc4ccccc4)cc3)c3c(N)ncnc32)C1`, with 0.104; and `Cc1ccc(C(=O)N(CCCN)[C@@H](c2oc3cc(Cl)ccc3c(=O)c2Cc2ccccc2)C(C)C)cc1`, with less than -4.81.
The result for `c1ccc(CN2CCC3(CCCc4ccccc43)CC2)cc1` [L-687,384 hydrochloride] reads 0.735.
The result for `Cc1nn(-c2ccccc2)c(C)c1C=NN1CCN(Cc2ccccc2)CC1` reads 14.2 ± 1.6; that for `Cc1cccc(CN2CCN(C(c3ccccc3)c3ccc(Cl)cc3)CC2)c1` (configuration not stated) [Meclizine 2HCl], -4.88; that for `Nc1n[n+]([O-])c2ccccc2[n+]1[O-]` [Tirapazamine], -2.44.
`O=c1sn(-c2cccc3ccccc23)c(=O)n1Cc1ccccc1` [Tideglusib]: the “MBP+ mature oligodendrocyte number” value was -0.769.
For the compound `NNC(=O)CSc1nc2scc(-c3ccccc3)c2c(=O)n1-c1ccccc1`, the “MBP+ mature oligodendrocyte number” value was -0.637.
On to `OC(CCN1CCCCC1)(c1ccccc1)C1CC2C=CC1C2` (configuration not stated) [Biperiden HCl], for which the “MBP+ mature oligodendrocyte number” value was 13.7.
The result for `OC(CCN1CCCCC1)(c1ccccc1)C1CCCCC1` (configuration not stated) [Trihexyphenidyl hydrochloride] reads -0.104.
Then `OC(CCN1CCCCC1)(c1ccccc1)C1CC2C=CC1C2` (configuration not stated) [Biperiden hydrochloride], with 2.59; and `O=c1cc(-c2cccc3c2Sc2ccccc2S3)oc(N2CCOCC2)c1`, with -3.99; and `C[N+]1(C)CCC(=C(c2ccccc2)c2ccccc2)CC1` [Diphemanil Methylsulfate], with 19.2.
Then `C[N+]1(C)CCC(OC(=O)C(c2ccccc2)c2ccccc2)CC1` [4-DAMP methiodide], with 2.86.
`O=C(O)c1ccccc1` [Benzoic Acid]: the “MBP+ mature oligodendrocyte number” value was determined as 0.66.
Then `C[N+]1(C)CCC(OC(=O)C(c2ccccc2)c2ccccc2)CC1`, with 0.467; and `C=C1/C(=C\C=C2/CCC[C@]3(C)[C@@H]([C@H](C)/C=C/[C@H](C)C(C)C)CC[C@@H]23)C[C@@H](O)C[C@@H]1O` [Doxercalciferol], with 8.14.
As for `C=C1CC[C@H](O)C/C1=C/C=C1\CCC[C@]2(C)[C@@H]([C@H](C)/C=C/[C@H](C)C(C)C)CC[C@@H]12` [Vitamin D2], the “MBP+ mature oligodendrocyte number” value is 21.5.
Regarding `C=C1CC[C@H](O)C/C1=C/C=C1\CCC[C@]2(C)[C@@H]([C@H](C)CCCC(C)C)CC[C@@H]12` [Vitamin D3], the “MBP+ mature oligodendrocyte number” value is 5.56.
As to `CCCCCCCCCCCCCCSCC(=O)O` [Tetradecylthioacetic acid], the “MBP+ mature oligodendrocyte number” value was found to be 0.00298.
Turning to `CCCCC[C@H](O)/C=C/[C@H]1[C@H](O)CC(=O)[C@@H]1CCCCCCC(=O)O` [Alprostadil], the “MBP+ mature oligodendrocyte number” value was determined as 0.793.
`CCCCC(F)(F)[C@@]1(O)CC[C@H]2[C@@H](CC(=O)[C@@H]2CCCCCCC(=O)O)O1` [Lubiprostone]: the “MBP+ mature oligodendrocyte number” value amounted to 25.2.
The result for `Cc1cnc(-c2cc(N3CCN(C(=O)CCS(C)(=O)=O)CC3)ncc2Cl)c(C)c1` reads 0.184.
Then `CC(C)(C(=O)O)c1ccc(C(O)CCCN2CCC(C(O)(c3ccccc3)c3ccccc3)CC2)cc1` (configuration not stated) [Fexofenadine hydrochloride], with 0.659; and `CC(NCCc1ccc(O)cc1)C(O)c1ccc(O)cc1` (configuration not stated) [Ritodrine HCl], with -0.164; and `C[C@H](N[C@@H](CCc1ccccc1)C(=O)O)C(=O)N1CCC[C@H]1C(=O)O` [Enalaprilat Dihydrate], with -0.467.
`CC(NCCc1ccc(O)cc1)C(O)c1ccc(O)cc1` (configuration not stated) [Ritodrine hydrochloride]: the “MBP+ mature oligodendrocyte number” value is 1.15.
The result for `CC(C)(C)c1ccc(C(O)CCCN2CCC(C(O)(c3ccccc3)c3ccccc3)CC2)cc1` (configuration not stated) [Terfenadine] reads less than -3.85; that for `CC(C)(C(=O)O)c1ccc(C(O)CCCN2CCC(C(O)(c3ccccc3)c3ccccc3)CC2)cc1` (configuration not stated) [Fexofenadine HCl], 1.53; that for `C[C@@H](CN1CCC(Cc2ccccc2)CC1)[C@@H](O)c1ccc(O)cc1` [Ro 25-6981 hydrochloride], 14.6.
For `C[C@H](N[C@@H](CCc1ccccc1)C(=O)O)C(=O)N1CCC[C@H]1C(=O)O` [Enalaprilat dihydrate], the “MBP+ mature oligodendrocyte number” value stood at 0.574.
As for `CC(C(O)c1ccc(O)cc1)N1CCC(Cc2ccccc2)CC1` (configuration not stated) [Ifenprodil tartrate], the “MBP+ mature oligodendrocyte number” value was found to be 8.03.
Take `CC(C(O)c1ccc(O)cc1)N1CCC(Cc2ccccc2)CC1` (configuration not stated) [Ifenprodil Tartrate]: the “MBP+ mature oligodendrocyte number” value was found to be 20.3.
The result for `CC(=Cc1ccc(C(=O)O)cc1)c1ccc2c(c1)C(C)(C)CCC2(C)C` reads 0.539; that for `O=C(/C=C/c1ccc(CN(CCO)CCc2c[nH]c3ccccc23)cc1)NO` [LAQ824 (Dacinostat)], less than -6.7.
Then `CC(C)(C)[N+]([O-])=Cc1ccc(S(=O)(=O)O)cc1S(=O)(=O)O`, with 2.35.
`CC(C)c1cc(-c2ccc(F)c3ccccc23)nc(N)n1`: the “MBP+ mature oligodendrocyte number” value came out at 6.85.
With `Nc1ccc2ncnc(NCCc3ccc(Oc4ccccc4)cc3)c2c1`, the “MBP+ mature oligodendrocyte number” value was less than -6.35.
Then `N#C/C(=C1/SC[C@@H](c2ccc(Cl)cc2Cl)S1)n1ccnc1` [Luliconazole], with 19.8; and `CC(=O)O[C@]1(C(C)=O)CC[C@H]2[C@@H]3C[C@H](C)C4=CC(=O)C=C[C@]4(C)[C@@]3(F)[C@@H](O)C[C@@]21C` [Fluorometholone Acetate], with 10.3; and `CC(=O)S[C@@H]1CC2=CC(=O)CC[C@]2(C)[C@H]2CC[C@@]3(C)[C@@H](CC[C@@]34CCC(=O)O4)[C@H]12` [Spironolactone], with 1.84 ± 1.7.
On to `CC(=O)OCC(=O)[C@@]1(O)CC[C@H]2[C@@H]3CCC4=CC(=O)CC[C@]4(C)[C@H]3C(=O)C[C@@]21C` [Cortisone 21-acetate], for which the “MBP+ mature oligodendrocyte number” value was -0.825.
Then `CC(=O)O[C@]1(C(C)=O)CC[C@H]2[C@@H]3C=C(C)C4=CC(=O)CC[C@]4(C)[C@H]3CC[C@@]21C` [Megestrol Acetate], with 15.4; and `C[C@]12CCC(=O)C=C1CC[C@@H]1[C@@H]2CC[C@@]2(C)[C@H]1CC[C@]2(O)C(=O)CO` [Cortexolone], with 0.431; and `CC(=O)OCC(=O)[C@@]1(O)CC[C@H]2[C@@H]3CCC4=CC(=O)CC[C@]4(C)[C@H]3C(=O)C[C@@]21C` [Cortisone acetate], with -0.164.
Turning to `CC(=O)O[C@]1(C(C)=O)CC[C@H]2[C@@H]3C[C@H](C)C4=CC(=O)CC[C@]4(C)[C@H]3CC[C@@]21C` [Medroxyprogesterone acetate], the “MBP+ mature oligodendrocyte number” value stood at 16.5.
The result for `CC(=O)O[C@]1(C(C)=O)CC[C@H]2[C@@H]3C=C(Cl)C4=CC(=O)[C@@H]5C[C@@H]5[C@]4(C)[C@H]3CC[C@@]21C` [Cyproterone Acetate] reads 21.5; that for `CC(=O)O[C@]1(C(C)=O)CC[C@H]2[C@@H]3C=C(Cl)C4=CC(=O)[C@@H]5C[C@@H]5[C@]4(C)[C@H]3CC[C@@]21C` [Cyproterone acetate], 3.38; that for `CC(C)CCN1c2nc(Nc3cc(F)c(O)c(F)c3)ncc2N(C)C(=O)C1C` (configuration not stated), less than -6.01.
